Screening data from PubChem.
Compounds with a hit are over-represented: about 12% of the library has one in this group of screens.
Sfp inh – inhibitors of Bacillus subtilis Sfp phosphopantetheinyl transferase | Potency, µM, for inactives: largest response in the series, negative = inhibition, usual class: inhibitors | hit rate 3.5% among 310,000 | AID 1490 | Biochemical Sfp PPTase activity, qHTS;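 further: the enzyme is Sfp with the accession as filed and its product quenches rhodamine fluorescence; 0% = enzyme reaction without inhibitor and -100% = no enzyme wells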
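With Hepes-Na pH 7.6 buffer containing 10 mM MgCl2, Sfp (15 nM) modified BHQ-2-YbbR (12.5 uM) using rhodamine-CoA (5 uM). Two reads 30 minutes apart at 525/598 nm yielded each well's rate.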
G9a block – inhibitors of human histone lysine methyltransferase G9a | Q96KQ7 | G9a H3K9 monomethylation, AlphaScreen, 2 h | Potency, µM (series often up to 102 µM), inactives show at the top dose activity, negative = inhibition, actives largely listed as inhibitors | hit rate 8.8% among 350,000; further: on the % scale 0 is the no-effect control and ±100 the full control effect; nearly all actives have a fitted effect of over 75% in size
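Readings reflect AlphaScreen signal from monomethyl-H3K9 antibody detection. HMT at 20 nM; substrate b-H3K9 500 nM; cofactor SAM 20 uM; 2 h RT reaction; compounds tested as titrations in qHTS with 15 min preincubation.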
PLK1 PBD inh – blocks phosphopeptide binding to human PLK1 polo-box domain; Potency, µM, for inactives: max response, negative = inhibition, usual class: inhibitors; Plk1 PBD binding of FITC phosphopeptide, fluorescence polarization; hit rate 2.8% among 360,000; P53350; further: series mostly up to about 57 µM; on the % scale 0 is the no-effect control and ±100 the full control effect; nearly all actives have a fitted effect of over 65% in size
HP1b binding inh – inhibitors of HP1-beta chromodomain binding to methylated histone tails; AlphaScreen HP1-beta / biotin-H3K9me3 peptide binding; Potency, µM (highest dose often 114 µM), inactives show top-dose activity change, negative = inhibition, hits mostly inhibitors; hit rate 0.56% among 390,000; AID 540317; further: nearly all actives have a fitted effect of over 70% in size
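HP1-beta protein (50 nM final) preincubated 30 min at room temperature with biotinylated H3(1-18)K9me3 peptide (50 nM) in PBS pH 7.4, 0.01% Tween-20, then compound added for 30 min. AlphaScreen streptavidin donor/nickel chelate acceptor beads (10 ug/mL final), 30 min dark, luminescence read.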
JMJD2A Tudor inh – inhibitors of human JMJD2A Tudor domain. O75164. Potency, µM (top dose mostly 114 µM), without a hit: at the top dose activity change, negative = inhibition, actives largely listed as inhibitors. AlphaScreen JMJD2A-Tudor / H3K4me3 peptide binding. hit rate 4.4% among 390,000; further: on the % scale 0 is the no-effect control and ±100 the full control effect; nearly all actives have a fitted effect of over 50% in size
BAZ2B inh – inhibitors of human BAZ2B bromodomain. Q9UIF8. AlphaScreen BAZ2B-H3K14Ac peptide displacement. Potency, µM (series often up to 114 µM), without a hit: at the top dose activity change, negative = inhibition, actives largely listed as inhibitors. hit rate 4.4% among 360,000; further: on the % scale 0 is the no-effect control and ±100 the full control effect; nearly all actives have a fitted effect of over 60% in size
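Inhibition is scored as reduced AlphaScreen emission. The BAZ2B/b-H3(5-23)K14Ac complex (50 nM each) in PBS pH 7.4, 0.01% Tween-20 meets compound (up to 110 uM) for 30 min at RT before bead addition.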
* hit, by the source's call; ? = inconclusive; nt = no result shown; [ ] = another dose, or the depositor's remark. The call rests on the fitted dose curve; in most records, active means well fitted curve in the direction sought with a large enough effect; inconclusive means small, poorly fitted or top-dose-only effect, or another doubt; inactive means no such curve, though single readings can be large; an effect the other way counts as inactive or inconclusive. Potency means the concentration at half of the fitted maximal effect.

SMILES	Sfp inh	G9a block	PLK1 PBD inh	HP1b binding inh	JMJD2A Tudor inh	BAZ2B inh
CC(=O)c1cc2c(O)c(O)ccc2o1	56µM*	4µM*	-5%	15%	?	-30%
COc1ccccc1CNC(=O)c1ccc2c(=O)n(CCCN3CCCC3=O)c(=S)[nH]c2c1	18%	9%[59 µM]	-8%	15%	-31%	?
O=C(CNC(=O)c1ccccc1)N[C@H](C(=O)Nc1cc(C(F)(F)F)ccc1Cl)c1ccccc1	nt	nt	nt	nt	-28%	nt
Cc1ccc(Nc2c(-c3ccc(C)o3)nc3ccccn23)cc1	nt	nt	nt	-14%	?	nt
COc1ccc(N/N=C(/N=Nc2nc(C)cc(=O)[nH]2)c2ccccc2)cc1	5%	?	-9%	16µM*	?	7.1µM*
COc1cccc(C(C)(O)c2nc(-c3cccc(NC(C)=O)c3)cs2)c1 (stereo unspecified)	nt	nt	-2%	nt	nt	nt
COC(=O)/C(=C/c1c[nH]c2ccccc12)NC(C)=O	6%	12%	-6%	27%	1%	-2%
CCOc1ccccc1NC(=O)Cn1c(=O)n(CC(=O)NCc2ccccc2Cl)c(=O)c2sccc21	nt	0%[59 µM]	nt	37%	6%	5%
O=C(Nc1ccccc1N1CCOCC1)c1cc(-c2ccco2)nc2ccccc12	-16%	?	-12%	?	?	50µM*
COc1ccccc1C1CC(=O)Oc2ccc(C(C)(C)C)cc21 (stereo unspecified)	1%	64%	-3%	70%	21%	nt
CCOC(=O)C1(Cc2ccccc2C)CCCN(S(=O)(=O)CC)C1 (stereo unspecified)	9%	nt	-10%	23%	-5%	-5%
CC(=O)C1=C(O)C(=O)N(CCN2CCOCC2)C1c1ccc(N(C)C)cc1 (stereo unspecified)	nt	nt	-10%	16%	?	nt
CCOC(CNC(=O)c1ccc2c(c1)ncn2-c1ccccc1OC)OCC	12%	15%	-4%	72%	-5%	-3%
O=C(CNC(=O)c1cccs1)Nc1ncccc1O	nt	10%	-2%	15%	-12%	56µM*
O=C(Nc1cccc2cccnc12)OC(Cl)(Cl)Cl	nt	nt	nt	30%	-24%	nt
FC(F)(F)c1cccc(OCCN2CCN(Cc3ccccc3)CC2)c1	35µM*	11µM*	2%	?	0.89µM*	50µM*
CN1CCN(C(=S)NC(=O)c2cccc([N+](=O)[O-])c2)CC1	32µM*	-12%	-1%	22%	-16%	5%
NC(=S)N/N=C1\CCOc2ccc(F)cc21	89µM*	nt	-14%	15%	-18%	-15%
S=c1[nH]nc(-c2ccccn2)n1/N=C/c1c(Cl)cccc1Cl	?	1.8µM*	-14%	-18%	3.5µM*	22µM*
N/C(=N\OC(=O)c1ccccc1)c1ccn[nH]1	9%	20%	8%	51%	0%	-12%
O=C(NCCc1nc2ccccc2n1Cc1ccc(Cl)cc1Cl)c1ccco1	nt	-30%[59 µM]	nt	6%	?	?
Cn1c(=O)c2ccccc2n2c(CCl)nnc12	22%	-8%	-2%	26%	-4%	-2%
O=Cc1cc(N=Nc2ccccc2Cl)ccc1O	-14%	10µM*	?	?	25µM*	10µM*
COc1ccc(Br)cc1S(=O)(=O)Nc1ncccc1C	-12%	nt	30µM*	21%	?	-11%
CN(C)c1cc[n+](CC(=O)Nc2ccc(OC(F)F)cc2)cc1	-3%	nt	-17%	-5%	?	50µM*
SMILES	Sfp inh	G9a block	PLK1 PBD inh	HP1b binding inh	JMJD2A Tudor inh	BAZ2B inh
Cc1nnc(SCC(=O)NC2CCCCC2)n(N)c1=O	6%	28%[59 µM]	-8%	24%	-14%	-2%
COC(=O)c1ccc(CSc2nc3ccccc3c(=O)n2CC(C)C)o1	-19%	47%	2%	75%	22%	1%
CC(=O)CSc1nnc(CN2C(=O)CSc3ccc(C(F)(F)F)cc32)n1C	-4%	45µM*	-16%	37%	-13%	-1%
COc1ccc(S(=O)(=O)NCC(c2ccc3c(c2)OCO3)N2CCN(C)CC2)cc1OC (stereo unspecified)	nt	50µM*	-14%	7%	-15%	9%
CCOC(=O)c1ccc(Nc2cc(C)nc(C)c2C(=O)OCC)cc1	16%	-6%[59 µM]	-5%	49%	4%	-6%
C=CCn1c(SCc2ccccc2Cl)nnc1-c1sc2nc(C)cc(C)c2c1N	-1%	0%	0%	103%	10%	12%
CNc1nc(-c2ccc([N+](=O)[O-])cc2)cs1	-12%	-38%[59 µM]	-11%	0%	-13%	9%
CCCn1c(=NC(=O)c2cc3ccccc3o2)c(C(=O)OCC)cc2c(=O)n3ccccc3nc21	nt	2%[59 µM]	nt	60%	8%	2%
Cc1cc(C)cc(NC(=O)CN2CCCN(S(=O)(=O)c3ccc(Br)s3)CC2)c1	-6%	-2%[12.7 µM]	-2%	53%	-9%	3%
COc1ccc(CCN(C)CC(O)c2ccccc2)cc1OC (stereo unspecified)	?	28µM*	-14%	?	2.5µM*	?
CCOC(=O)Cc1csc(N/N=C\c2cccc(Br)c2)n1	-26%	-27%[0.0925 µM]	24µM*	8%	28µM*	-3%
O=c1nc2n(c3sc4c(c13)CCCC4)C(CBr)CS2 (stereo unspecified)	-10%	50µM*	-29%	23%	-14%	-2%
COc1ccccc1C1CC(c2ccc(Br)cc2)=NN1C(=O)c1cccnc1 (stereo unspecified)	11%	-48%[59 µM]	0%	-12%	-36%	?
O=[N+]([O-])c1ccc(O)c(/C=N/Nc2ccc(Cl)nn2)c1	-9%	nt	-10%	41%	7.9µM*	4µM*
O=C(c1ccco1)N1CCN(Cc2cc(=O)oc3cc(O)ccc23)CC1	nt	22µM*	-2%	21%	-10%	-5%
Cc1ccc(N=c2sc(C)c(C)n2C)cc1	-9%	45µM*	-8%	-7%	?	?
CC(=O)N1CCC2(CCCN(C(=O)Nc3cccc(C#N)c3)C2)CC1	11%	-1%[12.7 µM]	nt	nt	nt	nt
OC[C@@H]1O[C@H](OC2[C@@H](O)[C@@H](O)[C@@H](O)O[C@@H]2CO)[C@H](O)[C@@H](O)[C@@H]1OC1O[C@H](CO)[C@@H](O)[C@H](O)[C@@H]1O (stereo partly specified)	-6%	nt	nt	nt	nt	nt
